{"source": "PubChem BioAssay (NCATS)", "note": "Records with an inconclusive call do not appear. A number with no mark means an inactive call. The source made the active and inactive calls. Calls follow the shape of the dose curve; as a rule, active = well fitted cell-killing curve with a large enough effect; inconclusive = small, poorly fitted or top-dose-only effect; inactive = flat fitted curve, though single readings scatter. Potency is read from the fitted curve at half-maximal effect."}
{"test": "Cell Viability - LYMP2-019 (AID 973); also: nearly all actives have a fitted effect of over 55% in size;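 as to activity change, negative = cytotoxicity: 0% = DMSO alone and full effect = 92 µM tetraoctylammonium bromide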", "conditions": "LYMP2-019 lymphoblastoid cell line viability; series mostly up to 92.2 µM; activity change, negative = cytotoxicity: at the top concentration", "from_the_text": "NIH Chemical Genomics Center [NCGC]\nNIH Molecular Libraries Screening Centers Network [MLSCN]\nNational Institutes of Environmental Health Sciences [NIEHS]\nNational Toxicology Program [NTP]\nWe have developed a 1536-well cell-based assay for quantitative high throughput screening (qHTS) against a number of cell lines to determine in vitro cytotoxicity of small molecules. This particular assay uses a human lymphoblastoid cell line (LYMP2-019) purchased from Coriell Institute for Medical Research.\nNCGC Assay Protocol Summary:\nThe CellTiter-Glo luminescent cell viability assay (Promega) is a homogeneous method to measure the number of viable cells in culture. The end point readout of this assay is based on quantitation of intracellular ATP, an indicator of metabolic activity, using the luciferase reaction. Luciferase catalyzes the oxidation of beetle Luciferin to oxyluciferin and light in the presence of ATP. The luminescent signal is proportional to amount of ATP present.\nUsing the CellTiter-Glo luminescent cell viability assay, the amount of cellular ATP was measured in the lymphoblastoid cell line with complete culture medium following compound treatment for 24 hours. The assay was performed in opaque white Kalypsys 1536-well plates. In the screen, tetraoctylammonium bromide was used as positive control. Library compounds were measured for their ability to cause acute toxicity in the cell line, as reflected by a decrease in intracellular ATP levels, in a concentration-dependent manner. […] AC50 values were determined from concentration-response data modeled with the standard Hill equation.\nqHTS protocol for CellTiter Glo lymphoblastoid cellular assay\n[Step] [Parameter] [Value] [Description]\n1. Reagent; 5 uL; 2500 lymphoblastoid cells/well\n2. Time; 5 hr; 37 C incubation\n4. Controls; 23 nL; Tetraoctylammonium bromide 6.4pM to 92 uM\n5. Time; 24 hr; 37 C incubation\n6. Reagent; 5 uL; CellTiter Glo reagent\n7. Time; 30 min; Room Temperature\n8. Detection; Luminescence; Viewlux plate reader\nKeywords: cell viability, cytotoxicity, lymphoblastoid cell line, luminescence, NTPHTS, NTPHTS_NCGC, NIEHS, DSSTox, MLSMR, MLSCN, NIH Roadmap, qHTS, NCGC", "units": {"activity change, negative = cytotoxicity": "%"}}
{"compound": "O=C=Nc1ccc(Cc2ccc(N=C=O)cc2)cc1", "activity change, negative = cytotoxicity": 1.65}
{"compound": "Cc1cc(O)c(C(C)(C)C)cc1Sc1cc(C(C)(C)C)c(O)cc1C", "Potency": "39.8 µM (active)"}
{"compound": "CO[C@H]1/C=C/O[C@@]2(C)Oc3c(C)c(O)c4c(O)c(c5c(c4c3C2=O)NC2(CCN(CC(C)C)CC2)N=5)=NC(=O)/C(C)=C\\C=C\\[C@H](C)[C@H](O)[C@@H](C)[C@@H](O)[C@@H](C)[C@H](OC(C)=O)[C@@H]1C", "activity change, negative = cytotoxicity": -26.2}
{"compound": "c1ccc2c(c1)ccc1cc3c(ccc4ccccc43)cc12", "activity change, negative = cytotoxicity": -12.6}
{"compound": "CN(C)c1ccc(C2(c3ccc(N(C)C)cc3)OC(=O)c3cc(N(C)C)ccc32)cc1", "activity change, negative = cytotoxicity": -19}
{"compound": "Nc1ccc2cc3ccccc3cc2c1", "activity change, negative = cytotoxicity": -15}
{"compound": "O=C1OC(O)C(C(Cl)Cl)=C1Cl", "note": "(configuration not stated)", "Potency": "25.1 µM (active)"}
{"compound": "O=Cc1ccc(Cl)c(Cl)c1", "activity change, negative = cytotoxicity": -4.29}
{"compound": "C=C(C)c1ccccc1", "activity change, negative = cytotoxicity": 2.65}
{"compound": "CCCCCC/C(C=O)=C\\c1ccccc1", "activity change, negative = cytotoxicity": 4.77}
{"compound": "CCC(C)Nc1ccc(NC(C)CC)cc1", "note": "(configuration not stated)", "Potency": "5.01 µM (active)"}
{"compound": "O=C(/C=C/c1ccc(O)c(O)c1)OC1C[C@](O)(C(=O)O)C[C@@H](O)[C@H]1O", "note": "(some centres not stated)", "Potency": "inactive"}
{"compound": "CC(=O)Nc1ccc(C(=O)CCl)cc1", "Potency": "5.01 µM (active)"}
{"compound": "CCCCCCCC[N+](CCCCCCCC)(CCCCCCCC)CCCCCCCC", "Potency": "7.94 µM (active)"}
{"compound": "CN1[C@H]2CC(OC(=O)[C@H](CO)c3ccccc3)C[C@H]1[C@H]1O[C@H]12", "note": "(some centres not stated)", "Potency": "inactive"}
{"compound": "O=C(OCC(COC(=O)c1ccccc1)(COC(=O)c1ccccc1)COC(=O)c1ccccc1)c1ccccc1", "activity change, negative = cytotoxicity": -7.04}
{"compound": "CNc1ccc(O)cc1", "Potency": "3.98 µM (active)"}
{"compound": "O=[N+]([O-])c1cc([N+](=O)[O-])c2ccc(S(=O)(=O)O)cc2c1O", "activity change, negative = cytotoxicity": -6.05}
{"compound": "c1ccc2c(c1)-c1cccc3c1c-2cc1ccccc13", "activity change, negative = cytotoxicity": -13.1}
{"compound": "Cc1cccc(O)c1C", "activity change, negative = cytotoxicity": -10.5}
{"compound": "Cc1cc(Nc2ccc(O)cc2)ccc1N", "Potency": "39.8 µM (active)"}
{"compound": "C=CC(=O)OCCOCCOC(=O)C=C", "Potency": "25.1 µM (active)"}
